The record followed here is PubChem BioAssay (EPA / NIEHS).

The structures appear in SMILES notation. Results filed as inconclusive are left out. Activity calls are given as the source filed them. Rule for the calls, unless noted: active = hit-call score of the fitted dose curve at least 0.9, where 1 is the maximum; inconclusive = response in the unintended direction; inactive = score below 0.9.

A short description of assay [1]: ATG_TCF_b_cat_CIS: Attagene CIS-FACTORIAL HepG2 Assay for human T-Cell-Factor with beta-catenin (TCF/b-cat) (AID 2282965; active = hit-call score of the fitted dose curve at least 0.9, where 1 is the maximum; inactive = score below 0.9). The settings on record: HepG2 TCF/beta-catenin cis-reporter transcription, actives raise or lower the signal. A digest of the protocol: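 Endogenous transcription factor activity is captured through cis-promoter reporter constructs transiently introduced into human HepG2 liver cells. Induced reporter mRNA is measured after 24 h and fitted bidirectionally relative to DMSO.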

Assay [2] can be described thus: ATG_TAL_CIS: Attagene CIS-FACTORIAL HepG2 Assay for human TAL Basal Promoter (AID 2282966; active = hit-call score of the fitted dose curve at least 0.9, where 1 is the maximum; inactive = score below 0.9;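 note: background control endpoint measuring basal TAL promoter reporter mRNA not a specific factor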). Particulars: HepG2 Attagene cis-factorial TAL promoter reporter; actives raise or lower the signal. In outline:
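HepG2, transient MRTU transfection, 24 h compound exposure; RNA → oligo(dT) RT → PCR → 6-FAM primer extension → HpaI digest → CE fluorescence. Bidirectional curve fit vs DMSO. Background-control readout.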

Assay [3] can be described thus: ATG_TGFb_CIS: Attagene CIS-FACTORIAL HepG2 Assay for human Transforming Growth Factor (TGF) (AID 2282967; active = hit-call score of the fitted dose curve at least 0.9, where 1 is the maximum; inactive = score below 0.9). Particulars: HepG2 Attagene CIS TGFb reporter, mRNA transcription; actives raise or lower the signal. A digest of the protocol:
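Transcript-level reporter readout: HepG2 transfectants, 24 h exposure, RNA to cDNA, reporter-specific PCR, fluorescent primer extension, capillary sizing against ROX standards. Gain- or loss-of-signal relative to DMSO.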

The nature of assay [4]: ATG_VDRE_CIS: Attagene CIS-FACTORIAL HepG2 Assay for human Vitamin D Receptor Element (VDRE) (AID 2282968; active = hit-call score of the fitted dose curve at least 0.9, where 1 is the maximum; inactive = score below 0.9). Particulars: HepG2 VDRE cis-reporter transcription, actives raise or lower the signal. A digest of the protocol: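 Measures endogenous factor activity through cis-element-driven reporter transcripts in transiently transfected HepG2. Cells are treated 24 h; reporter mRNA is quantified by RT-PCR and capillary electrophoresis; fitting is bidirectional.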

Assay [5] deals with X-box-binding protein 1 (Homo sapiens) (UniProt P17861). Nature of the assay: ATG_Xbp1_CIS: Attagene CIS-FACTORIAL HepG2 Assay for human X-box Binding Protein 1 (XBP1) (AID 2282972; active = hit-call score of the fitted dose curve at least 0.9, where 1 is the maximum; inactive = score below 0.9). Particulars: HepG2 XBP1 cis-element reporter, Attagene multiplex; actives raise or lower the signal. A digest of the protocol: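 Changes in reporter transcript abundance, read by RT-PCR and capillary electrophoresis, reflect endogenous transcription factor activity. Transfected HepG2 cells received compound for 24 hours; DMSO defined baseline for bidirectional analysis.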

Assay [6] in a line: ATG_M_19_TRANS: Attagene TRANS-FACTORIAL HepG2 Assay for M19 Transcription Factor (Internal Marker) (AID 2282974). Particulars: HepG2 Attagene TRANS-FACTORIAL M19 internal marker reporter. In outline: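 Fluorescence of 6-FAM-labelled reporter cDNA fragments, separated by capillary electrophoresis, served as the readout. These derived from HepG2 cells carrying transfected GAL4-UAS reporter units after 24 h dosing, with DMSO as negative control.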

Assay [7] can be described thus: ATG_GAL4_TRANS: Attagene TRANS-FACTORIAL HepG2 Assay for GAL4 (Internal Marker) (AID 2282976). Particulars: HepG2 Attagene TRANS GAL4 internal marker reporter. In outline: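 RT-PCR/capillary electrophoresis readout of reporter mRNA. HepG2, transient MRTU transfection (GAL4-UAS reporters), 24 h compound exposure. Background-control endpoint, positive direction vs DMSO baseline.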

Assay [8] concerns the target Oxysterols receptor LXR-alpha (Homo sapiens) (UniProt Q13133). The experiment in a line: ATG_LXRa_TRANS: Attagene TRANS-FACTORIAL HepG2 Assay for human Liver X Receptor alpha (LXRa) (AID 2282980). The settings on record: HepG2 Attagene TRANS reporter, LXRa transactivation. A digest of the protocol: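 Read-out: reporter transcript levels by RT-PCR plus capillary electrophoresis, fluorescence intensity. Transiently transfected HepG2, exogenous NR-GAL4 chimera, GAL4-UAS reporters; 24 h compound exposure. Activity = increase over DMSO negative control.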

The target in assay [9] is Oxysterols receptor LXR-beta (Homo sapiens) (UniProt P55055). The experiment in a line: ATG_LXRb_TRANS: Attagene TRANS-FACTORIAL HepG2 Assay for human Liver X Receptor beta (LXRb) (AID 2282981). The settings on record: HepG2 Attagene TRANS GAL4-LXRb reporter, mRNA. In outline: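 After 24 h of chemical treatment, transfected HepG2 cells yield total RNA; reporter cDNA is PCR-amplified, FAM-labelled, HpaI-cut and run on capillary electrophoresis. Signal reflects chimeric LXRb-Gal4 activity on GAL4-UAS reporters.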

The nature of assay [10]: ATG_M_06_TRANS: Attagene TRANS-FACTORIAL HepG2 Assay for M06 Transcription Factor (Internal Marker) (AID 2282983). The settings on record: HepG2 Attagene TRANS M06 internal marker reporter. In outline:
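Read-out: fluorescent reporter cDNA fragments resolved by capillary electrophoresis after RT-PCR and HpaI cut. Source cells were HepG2 carrying transfected multi-reporter GAL4 constructs, dosed 24 h. Increase over DMSO control analysed.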

The nature of assay [11]: ATG_M_32_TRANS: Attagene TRANS-FACTORIAL HepG2 Assay for M32 Transcription Factor (Internal Marker) (AID 2282984). Particulars: HepG2 Attagene TRANS M32 internal marker reporter. A digest of the protocol:
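Cell-based TRANS-format assay in HepG2: exogenous chimeric GAL4 reporter units transiently expressed, compounds applied 24 h. Reporter mRNA detected by RT-PCR plus capillary electrophoresis; this readout is an internal background marker.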

Assay [12] addresses Nuclear receptor subfamily 4 group A member 2 (Homo sapiens) (UniProt P43354). The experiment in a line: ATG_NURR1_TRANS: Attagene TRANS-FACTORIAL HepG2 Assay for human Nuclear Receptor Related Protein 1 (NURR1) (AID 2282985). Particulars: HepG2 Attagene TRANS reporter, mRNA readout. A digest of the protocol:
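Measures transcriptional activation by an exogenous NR-Gal4 chimera in transfected HepG2 liver cells. After 24 h, reporter RNA is reverse-transcribed, amplified and resolved by capillary electrophoresis; DMSO defines baseline.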

Assay [13] deals with Transcriptional activator Myb (Homo sapiens) (UniProt P10242). Nature of the assay: ATG_Myb_CIS: Attagene CIS-FACTORIAL HepG2 Assay for human Myeloblastosis (Myb) Proto-Oncogene Transcription Factor (AID 2282986; active = hit-call score of the fitted dose curve at least 0.9, where 1 is the maximum; inactive = score below 0.9). The settings on record: HepG2 Attagene CIS-FACTORIAL Myb reporter transcription; actives raise or lower the signal. In outline: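 Reporter transcript levels, quantified by fluorescent RT-PCR and capillary electrophoresis, serve as the read-out. Transfected HepG2 cells carrying cis-promoter reporter units are dosed for 24 hours, and curves are fitted bidirectionally against DMSO controls.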

In assay [14] the target is Glucocorticoid receptor (Homo sapiens) (UniProt P04150). The experiment in a line: ATG_GR_TRANS: Attagene TRANS-FACTORIAL HepG2 Assay for human Glucocorticoid Receptor (GR) (AID 2282978).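 Note: activators score as hits since higher reporter transcript over DMSO is fitted.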 The settings on record: HepG2 Attagene TRANS GR reporter, mRNA transcription. In outline: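 Fluorescent capillary-electrophoresis quantitation of reporter mRNA is the readout, taken 24 h after dosing human HepG2 cells carrying transiently transfected GAL4-UAS reporter units activated by chimeric NR-GAL4 fusions; activity scored as induction over DMSO.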

Assay [15] deals with Hepatocyte nuclear factor 4-alpha (Homo sapiens) (UniProt P41235). Nature of the assay: ATG_HNF4a_TRANS: Attagene TRANS-FACTORIAL HepG2 Assay for human Hepatocyte Nuclear Factor 4 alpha (HNF4a) (AID 2282982). Particulars: HepG2 HNF4a transactivation reporter, mRNA readout. A digest of the protocol:
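Multiplexed reporter assay: transfected HepG2, 24 h exposure, total RNA → oligo(dT) RT → PCR → 6-FAM extension → HpaI digest → CE fluorescence. DMSO = negative control.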

The target in assay [16] is Nuclear receptor subfamily 1 group I member 3 (Homo sapiens) (UniProt Q14994). Nature of the assay: ATG_CAR_TRANS: Attagene TRANS-FACTORIAL HepG2 Assay for human Constitutive Androstane Receptor (CAR) (AID 2282969).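 Note: activators raise reporter mRNA above DMSO so AC50 marks induction.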 The settings on record: HepG2 Attagene TRANS-FACTORIAL CAR reporter. In outline:
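Signal is reporter mRNA induction relative to DMSO, measured 24 h after dosing by RT-PCR with fluorescent primer extension and capillary electrophoresis. Human HepG2 liver cells carried transiently transfected chimeric NR-Gal4/GAL4-UAS reporter constructs.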

The target in assay [17] is Estrogen receptor (Homo sapiens) (UniProt P03372). The experiment in a line: ATG_ERa_TRANS: Attagene TRANS-FACTORIAL HepG2 Assay for human Estrogen Receptor alpha (ERa) (AID 2282970). The settings on record: HepG2 Attagene TRANS ERa GAL4 reporter, mRNA. In outline:
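Reporter mRNA induction after 24 hours, detected by fluorescent RT-PCR and capillary electrophoresis, gives the read-out. Cells are HepG2 transiently transfected with GAL4-UAS reporter transcription units responding to chimeric NR-Gal4. Activity is taken as gain of signal over DMSO baseline.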

The target in assay [18] is Steroid hormone receptor ERR1 (Homo sapiens) (UniProt P11474). The experiment in a line: ATG_ERRa_TRANS: Attagene TRANS-FACTORIAL HepG2 Assay for human Estrogen-Related Receptor alpha (ERRa) (AID 2282971). Particulars: HepG2 Attagene TRANS reporter, ERRa transactivation. In outline:
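Transfected HepG2, 24 h dosing, ERRa-Gal4 chimera driving GAL4-UAS reporter. Readout: reporter mRNA via RT-PCR plus capillary electrophoresis (fluorescence). Positive direction vs DMSO control.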

The target in assay [19] is Estrogen-related receptor gamma (Homo sapiens) (UniProt P62508). Nature of the assay: ATG_ERRg_TRANS: Attagene TRANS-FACTORIAL HepG2 Assay for human Estrogen-Related Receptor gamma (ERRg) (AID 2282977).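 Note: hits increase reporter signal over DMSO so potencies reflect activators.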 Particulars: HepG2 Attagene TRANS reporter, ERRg transactivation. In outline:
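Exogenous NR-Gal4 chimera activity was assessed in HepG2 cells bearing transfected GAL4-UAS reporters. After 24 h dosing, total RNA underwent RT-PCR, fluorescent primer extension and HpaI digestion before capillary electrophoresis, with gain of signal scored against DMSO.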

In assay [20] the target is Bile acid receptor (Homo sapiens) (UniProt Q96RI1). Nature of the assay: ATG_FXR_TRANS: Attagene TRANS-FACTORIAL HepG2 Assay for Farnesoid X Receptor (FXR) (AID 2282979).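 Note: hits raise reporter mRNA above DMSO so AC50 marks FXR activation.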 Particulars: HepG2 Attagene TRANS FXR-GAL4 reporter transcription. In outline:
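Read-out: fluorescent reporter transcripts quantified by capillary electrophoresis after RT-PCR of total RNA. Source cells were HepG2 transiently carrying chimeric NR-GAL4 plus GAL4-UAS reporter units, dosed 24 h. Activity fitted upward relative to DMSO baseline.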

Sequence of Transcriptional activator Myb (Homo sapiens) (P10242 whole entry, looked up): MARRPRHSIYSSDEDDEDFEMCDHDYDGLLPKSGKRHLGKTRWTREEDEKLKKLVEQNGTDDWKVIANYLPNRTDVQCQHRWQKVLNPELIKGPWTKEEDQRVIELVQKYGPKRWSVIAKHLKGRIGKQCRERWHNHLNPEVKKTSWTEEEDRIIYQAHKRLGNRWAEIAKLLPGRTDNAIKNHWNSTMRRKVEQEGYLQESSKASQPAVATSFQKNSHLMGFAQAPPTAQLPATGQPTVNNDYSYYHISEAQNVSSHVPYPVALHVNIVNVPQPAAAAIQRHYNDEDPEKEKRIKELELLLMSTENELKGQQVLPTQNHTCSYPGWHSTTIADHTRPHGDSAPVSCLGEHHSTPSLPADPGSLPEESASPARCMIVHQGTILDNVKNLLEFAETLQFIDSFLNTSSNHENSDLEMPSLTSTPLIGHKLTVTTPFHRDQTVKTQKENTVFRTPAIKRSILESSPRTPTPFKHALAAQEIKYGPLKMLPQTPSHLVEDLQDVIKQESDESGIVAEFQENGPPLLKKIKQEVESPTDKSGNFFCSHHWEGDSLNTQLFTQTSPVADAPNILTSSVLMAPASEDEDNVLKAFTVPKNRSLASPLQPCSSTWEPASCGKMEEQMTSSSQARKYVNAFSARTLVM
Sequence of Hepatocyte nuclear factor 4-alpha (Homo sapiens) (P41235 whole entry, looked up): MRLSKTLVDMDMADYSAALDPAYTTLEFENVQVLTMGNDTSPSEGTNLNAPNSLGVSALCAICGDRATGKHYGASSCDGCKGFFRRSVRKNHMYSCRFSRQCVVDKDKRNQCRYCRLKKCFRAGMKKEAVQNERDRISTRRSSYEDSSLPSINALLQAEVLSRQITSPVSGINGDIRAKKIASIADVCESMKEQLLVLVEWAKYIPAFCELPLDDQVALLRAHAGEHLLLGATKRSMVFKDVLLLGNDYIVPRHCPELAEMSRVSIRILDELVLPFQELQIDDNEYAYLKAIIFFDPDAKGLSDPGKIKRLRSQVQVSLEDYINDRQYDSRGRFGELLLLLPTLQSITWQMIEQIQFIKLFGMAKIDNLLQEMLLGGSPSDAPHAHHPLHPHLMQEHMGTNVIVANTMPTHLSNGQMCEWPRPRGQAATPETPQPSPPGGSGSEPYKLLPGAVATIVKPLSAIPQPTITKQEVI
Sequence of Oxysterols receptor LXR-beta (Homo sapiens) (P55055 whole entry, looked up, the tested form may be a part): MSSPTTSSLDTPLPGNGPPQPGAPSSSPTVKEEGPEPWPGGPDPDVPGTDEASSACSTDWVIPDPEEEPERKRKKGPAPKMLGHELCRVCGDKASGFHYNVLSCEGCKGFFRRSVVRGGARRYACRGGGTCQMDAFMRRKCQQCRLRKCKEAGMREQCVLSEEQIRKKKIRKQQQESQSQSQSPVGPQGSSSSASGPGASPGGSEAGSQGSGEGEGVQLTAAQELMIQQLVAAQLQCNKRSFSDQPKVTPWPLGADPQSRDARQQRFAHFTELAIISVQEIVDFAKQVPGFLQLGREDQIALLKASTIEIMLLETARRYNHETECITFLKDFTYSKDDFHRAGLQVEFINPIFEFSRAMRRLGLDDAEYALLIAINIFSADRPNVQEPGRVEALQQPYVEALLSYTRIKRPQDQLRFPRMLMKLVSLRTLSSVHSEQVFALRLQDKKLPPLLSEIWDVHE
Sequence of Estrogen receptor (Homo sapiens) (P03372 whole entry, looked up, the tested form may be a part): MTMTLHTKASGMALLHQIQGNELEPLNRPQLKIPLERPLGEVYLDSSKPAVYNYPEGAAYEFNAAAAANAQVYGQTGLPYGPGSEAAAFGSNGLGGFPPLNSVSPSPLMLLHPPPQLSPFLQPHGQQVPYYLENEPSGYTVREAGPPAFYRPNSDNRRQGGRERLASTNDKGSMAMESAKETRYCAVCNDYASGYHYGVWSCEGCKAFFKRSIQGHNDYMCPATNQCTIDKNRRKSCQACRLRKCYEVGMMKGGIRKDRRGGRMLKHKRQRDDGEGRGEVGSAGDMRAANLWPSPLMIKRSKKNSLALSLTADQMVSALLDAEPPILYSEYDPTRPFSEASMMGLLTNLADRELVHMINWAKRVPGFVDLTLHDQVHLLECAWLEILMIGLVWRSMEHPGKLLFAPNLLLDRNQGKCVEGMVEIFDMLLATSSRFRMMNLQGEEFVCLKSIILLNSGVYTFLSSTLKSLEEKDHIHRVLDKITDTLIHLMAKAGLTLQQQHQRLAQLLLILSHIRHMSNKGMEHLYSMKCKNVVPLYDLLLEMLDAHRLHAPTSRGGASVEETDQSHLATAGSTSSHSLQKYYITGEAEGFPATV
Sequence of Nuclear receptor subfamily 4 group A member 2 (Homo sapiens) (P43354 whole entry, looked up, the tested form may be a part): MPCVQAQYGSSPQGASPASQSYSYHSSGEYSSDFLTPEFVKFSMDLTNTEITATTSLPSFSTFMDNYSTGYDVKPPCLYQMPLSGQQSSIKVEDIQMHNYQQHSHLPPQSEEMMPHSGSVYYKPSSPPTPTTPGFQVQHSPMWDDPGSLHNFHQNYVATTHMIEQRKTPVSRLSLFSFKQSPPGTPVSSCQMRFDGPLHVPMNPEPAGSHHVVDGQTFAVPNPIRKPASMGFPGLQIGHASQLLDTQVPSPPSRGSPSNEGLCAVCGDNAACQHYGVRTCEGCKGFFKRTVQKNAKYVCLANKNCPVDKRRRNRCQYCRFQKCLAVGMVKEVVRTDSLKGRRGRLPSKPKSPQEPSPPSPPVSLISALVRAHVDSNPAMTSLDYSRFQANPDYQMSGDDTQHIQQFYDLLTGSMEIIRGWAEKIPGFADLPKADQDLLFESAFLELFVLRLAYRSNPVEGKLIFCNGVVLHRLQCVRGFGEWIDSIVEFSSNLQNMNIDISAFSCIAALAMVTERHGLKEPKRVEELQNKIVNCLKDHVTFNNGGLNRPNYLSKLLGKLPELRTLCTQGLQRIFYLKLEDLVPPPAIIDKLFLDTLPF
Sequence of X-box-binding protein 1 (Homo sapiens) (P17861 whole entry, looked up): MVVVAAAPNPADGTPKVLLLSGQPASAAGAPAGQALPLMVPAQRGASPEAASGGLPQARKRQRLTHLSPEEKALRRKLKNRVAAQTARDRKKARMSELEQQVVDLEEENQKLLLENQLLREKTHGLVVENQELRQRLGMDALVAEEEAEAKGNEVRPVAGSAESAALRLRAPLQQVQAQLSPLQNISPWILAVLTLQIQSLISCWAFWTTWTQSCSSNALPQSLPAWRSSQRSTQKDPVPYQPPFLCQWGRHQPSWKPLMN
Sequence of Steroid hormone receptor ERR1 (Homo sapiens) (P11474 whole entry, looked up, the tested form may be a part): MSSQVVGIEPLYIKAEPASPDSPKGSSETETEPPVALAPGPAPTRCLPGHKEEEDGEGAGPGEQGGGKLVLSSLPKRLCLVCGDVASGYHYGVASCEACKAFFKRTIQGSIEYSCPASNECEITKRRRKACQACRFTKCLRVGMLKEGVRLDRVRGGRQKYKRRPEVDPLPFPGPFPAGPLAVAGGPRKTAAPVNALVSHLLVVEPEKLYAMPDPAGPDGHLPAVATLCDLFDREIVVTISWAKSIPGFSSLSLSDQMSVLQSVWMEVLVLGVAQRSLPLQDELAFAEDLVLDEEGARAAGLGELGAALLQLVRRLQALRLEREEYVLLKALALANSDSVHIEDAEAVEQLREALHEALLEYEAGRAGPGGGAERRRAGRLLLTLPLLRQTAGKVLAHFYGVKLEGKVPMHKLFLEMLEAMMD
Sequence of Nuclear receptor subfamily 1 group I member 3 (Homo sapiens) (Q14994 whole entry, looked up, the tested form may be a part): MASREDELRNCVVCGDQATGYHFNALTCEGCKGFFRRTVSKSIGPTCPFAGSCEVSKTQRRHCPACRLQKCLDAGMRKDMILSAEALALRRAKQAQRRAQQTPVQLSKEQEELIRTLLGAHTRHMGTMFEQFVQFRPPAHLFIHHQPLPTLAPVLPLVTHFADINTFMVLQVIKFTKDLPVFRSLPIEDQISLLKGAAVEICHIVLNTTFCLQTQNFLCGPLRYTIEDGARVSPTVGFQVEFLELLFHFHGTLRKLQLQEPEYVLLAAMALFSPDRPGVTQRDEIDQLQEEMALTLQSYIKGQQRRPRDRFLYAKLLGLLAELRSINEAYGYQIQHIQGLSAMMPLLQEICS
Sequence of Oxysterols receptor LXR-alpha (Homo sapiens) (Q13133 whole entry, looked up, the tested form may be a part): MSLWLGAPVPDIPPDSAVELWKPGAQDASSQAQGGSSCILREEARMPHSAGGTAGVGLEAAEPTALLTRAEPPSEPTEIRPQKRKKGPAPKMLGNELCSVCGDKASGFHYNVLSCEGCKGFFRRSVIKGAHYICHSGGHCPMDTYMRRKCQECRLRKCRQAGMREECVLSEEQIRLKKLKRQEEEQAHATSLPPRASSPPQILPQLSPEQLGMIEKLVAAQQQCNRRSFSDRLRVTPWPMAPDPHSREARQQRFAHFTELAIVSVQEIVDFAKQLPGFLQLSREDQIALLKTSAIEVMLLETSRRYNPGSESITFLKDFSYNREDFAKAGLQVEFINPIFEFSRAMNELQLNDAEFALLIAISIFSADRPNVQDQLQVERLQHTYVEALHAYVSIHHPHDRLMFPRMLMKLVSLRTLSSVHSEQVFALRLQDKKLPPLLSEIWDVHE
Sequence of Estrogen-related receptor gamma (Homo sapiens) (P62508 whole entry, looked up, the tested form may be a part): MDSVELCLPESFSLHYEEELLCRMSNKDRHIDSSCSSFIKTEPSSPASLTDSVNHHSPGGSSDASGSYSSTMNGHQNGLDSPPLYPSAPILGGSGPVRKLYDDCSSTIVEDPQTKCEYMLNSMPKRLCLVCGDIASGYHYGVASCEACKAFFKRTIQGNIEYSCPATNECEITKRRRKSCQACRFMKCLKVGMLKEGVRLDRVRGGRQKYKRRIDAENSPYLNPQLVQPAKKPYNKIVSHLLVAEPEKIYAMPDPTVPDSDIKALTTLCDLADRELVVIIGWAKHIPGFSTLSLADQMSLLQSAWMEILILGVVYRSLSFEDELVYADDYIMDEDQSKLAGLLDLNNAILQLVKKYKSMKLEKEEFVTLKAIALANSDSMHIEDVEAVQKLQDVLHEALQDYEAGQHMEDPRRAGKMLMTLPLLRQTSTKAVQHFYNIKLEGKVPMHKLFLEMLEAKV

As to `CNC(=C[N+](=O)[O-])NCCSCc1ccc(CN(C)C)o1`, the outcome in assay [1], in [2], in assay [3], in assay [4], in assay [5] and in assay [6] was inactive. The outcome in assay [7], in [8], in assay [9], in assay [10], in assay [11] and in assay [12] was inactive. The call in assay [13] was inactive.

For `CC/C=C\CCOC(=O)C(C)C`, the call in [1], in assay [2], in assay [3], in assay [4], in [5] and in assay [6] was inactive. For the same molecule, the call in assay [7], in assay [14], in assay [9], in assay [15] and in assay [13] was inactive.

For orientation: AC50 means the concentration at which the activity in the assay is half-maximal. With `CC(C)Cc1ccc(C(C)C(=O)O)cc1` (stereo not drawn), the outcome in [1], in [2], in assay [3], in assay [16], in [18] and in assay [5] was inactive. Besides, the molecule was called inactive in [6], in [7], in assay [19], in assay [15], in assay [11] and in assay [13]. The AC50 in assay [17] was 36.4 µM (active).

As to `CC(=O)CC(C)(C)C1CCCCC1`, the result in assay [1], in assay [2], in assay [3], in assay [16], in assay [17] and in assay [18] was inactive. Further, the result in [5], in assay [6], in [7], in [15], in [11] and in [13] was inactive.

As to `CCCOC(=O)CC`, the molecule was called inactive in assay [1], in assay [2], in assay [3], in assay [4], in assay [5] and in assay [6]. Moreover, the molecule was classed as inactive in [7], in assay [14], in assay [8], in assay [9], in assay [15] and in [11]. Moreover, in assay [13], the result was inactive.

Regarding `CCNC(=S)NCC`, the molecule was classed as inactive in [1], in assay [2], in [3], in assay [16], in assay [5] and in [8]. The molecule was called inactive in [9], in [11], in assay [12] and in [13].

Take `CCC(C)COC(=O)CC(C)C` (stereo not drawn): the call in [1], in assay [2], in [3], in assay [16], in [17] and in assay [5] was inactive. For the same molecule, the molecule was classed as inactive in [6], in assay [7], in [8], in assay [9], in assay [11] and in assay [13].

As for `CC(=O)CCC=C(C)CCC=C(C)C`, the molecule was called inactive in assay [1], in assay [2], in assay [3], in assay [16], in [17] and in assay [15]. The outcome in assay [10], in assay [11] and in assay [13] was inactive.

On to `CC(CO)(CO)[N+](=O)[O-]`, for which the molecule was called inactive in [1], in [2], in assay [3], in assay [17], in assay [5] and in [6]. In addition, the molecule was classed as inactive in [7], in assay [20], in [8], in [15], in assay [11] and in [13].

For `Cc1cc(O)c(C)c(C)c1O`, the result in [1], in assay [2], in [3], in [16], in [18] and in assay [5] was inactive. In addition, the outcome in [19], in assay [8], in assay [10], in assay [11], in assay [12] and in assay [13] was inactive. In assay [17], the AC50 is 21.2 µM (active).
